Experimental data as given in PubChem BioAssay (EPA / NIEHS).
Results filed as inconclusive are left out. Calls of active or inactive are those of the source. The calls were made as follows, unless noted: active = hit-call score of the fitted dose curve at least 0.9, where 1 is the maximum; inconclusive = response in the unintended direction; inactive = score below 0.9.

Columns and labels:
[1] = ATG_PPRE_CIS: Attagene CIS-FACTORIAL HepG2 Assay for human Peroxisome Proliferator-activated Response Element (PPRE) (AID 2282958; active = hit-call score of the fitted dose curve at least 0.9, where 1 is the maximum; inactive = score below 0.9); conditions: HepG2 PPRE cis-element reporter, Attagene transcription factor profiling; actives raise or lower the signal
Procedure, shortened: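 Read-out: fluorescent reporter mRNA fragments resolved by capillary electrophoresis after RT-PCR. HepG2 cells carried transiently transfected PPRE-driven cis reporter constructs and were dosed for 24 h; gain or loss of signal fitted relative to DMSO.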

[2] = biological target: Glucocorticoid receptor (Homo sapiens) (UniProt P04150); assay: ATG_GR_TRANS: Attagene TRANS-FACTORIAL HepG2 Assay for human Glucocorticoid Receptor (GR) (AID 2282978); conditions: HepG2 Attagene TRANS GR reporter, mRNA transcription;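 also: activators score as hits since higher reporter transcript over DMSO is fitted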
Procedure, shortened: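 Transient MRTU transfection of HepG2 (GAL4-UAS reporters, exogenous NR-GAL4 chimeras), 24 h dosing. Readout: reporter transcript via RT-PCR + capillary electrophoresis fluorescence. Positive direction vs DMSO baseline.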

[3] = biological target: Oxysterols receptor LXR-alpha (Homo sapiens) (UniProt Q13133); assay: ATG_LXRa_TRANS: Attagene TRANS-FACTORIAL HepG2 Assay for human Liver X Receptor alpha (LXRa) (AID 2282980); conditions: HepG2 Attagene TRANS reporter, LXRa transactivation
Procedure, shortened: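 In this multiplexed TRANS system, compounds act on HepG2 cells carrying GAL4-UAS reporter units and a receptor-GAL4 fusion for 24 h. Induced reporter RNA is amplified, fluorescently labelled and sized by capillary electrophoresis, with DMSO as baseline.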

[4] = biological target: Oxysterols receptor LXR-beta (Homo sapiens) (UniProt P55055); assay: ATG_LXRb_TRANS: Attagene TRANS-FACTORIAL HepG2 Assay for human Liver X Receptor beta (LXRb) (AID 2282981); conditions: HepG2 Attagene TRANS GAL4-LXRb reporter, mRNA
Procedure, shortened: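 Cells: HepG2, transiently transfected with GAL4-UAS reporter units plus LXRb-Gal4 fusion. Treatment: 24 h. Detection: reporter mRNA by RT-PCR, 6-FAM labelling, HpaI digestion, capillary electrophoresis.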

[5] = biological target: Nuclear receptor subfamily 4 group A member 2 (Homo sapiens) (UniProt P43354); assay: ATG_NURR1_TRANS: Attagene TRANS-FACTORIAL HepG2 Assay for human Nuclear Receptor Related Protein 1 (NURR1) (AID 2282985); conditions: HepG2 Attagene TRANS reporter, mRNA readout
Procedure, shortened: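 Cells: HepG2, transiently transfected. Exposure: 24 h. Detection: fluorescence of labelled RT-PCR products separated by capillary electrophoresis; upward fit versus DMSO.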

[6] = biological target: Peroxisome proliferator-activated receptor gamma (Homo sapiens) (UniProt P37231); assay: ATG_PPARg_TRANS: Attagene TRANS-FACTORIAL HepG2 Assay for human Peroxisome Proliferator-activated Receptor-gamma (PPARg) (AID 2283007)
Procedure, shortened: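 Read-out: reporter mRNA induction, detected by fluorescence after RT-PCR and capillary electrophoresis. Transiently transfected human HepG2 liver cells carrying a chimeric NR-Gal4 construct were dosed for 24 h; activity was fitted upward relative to DMSO.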

[7] = biological target: human RAR-related Orphan Receptor beta (RORb), RORB (gene 6096) (UniProt Q92753); assay: ATG_RORb_TRANS: Attagene TRANS-FACTORIAL HepG2 Assay for human RAR-related Orphan Receptor beta (RORb) (AID 2283010)
Procedure, shortened: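 HepG2 cells were transiently transfected with multiplexed GAL4-UAS reporter units expressing chimeric nuclear receptor–GAL4 proteins, then dosed for 24 h. Reporter mRNA was quantified by RT-PCR with fluorescent labelling and capillary electrophoresis; gain of signal was fitted relative to DMSO.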

[8] = biological target: Retinoic acid receptor RXR-alpha (Homo sapiens) (UniProt P19793); assay: ATG_RXRa_TRANS: Attagene TRANS-FACTORIAL HepG2 Assay for human Retinoid X Receptor alpha (RXRa) (AID 2283012)
Procedure, shortened: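 HepG2 cells transiently transfected with multiplexed GAL4-UAS reporter units and chimeric NR-GAL4 fusions, dosed 24 h. Reporter mRNA measured by RT-PCR, FAM labelling, HpaI digestion and capillary electrophoresis; gain-of-signal fitted relative to DMSO baseline.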

[9] = biological target: human Thyroid Receptor alpha (THRa1), THRA (gene 7067) (UniProt P10827); assay: ATG_THRa1_TRANS: Attagene TRANS-FACTORIAL HepG2 Assay for human Thyroid Receptor alpha (THRa1) (AID 2283014)
Procedure, shortened: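 Measured here is mRNA from a GAL4-UAS reporter in transfected HepG2 cells carrying a Gal4-fused receptor, 24 h post-dose. DMSO served as negative control and baseline.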

[10] = biological target: human Vitamin D Receptor (VDR), VDR (gene 7421) (UniProt P11473); assay: ATG_VDR_TRANS: Attagene TRANS-FACTORIAL HepG2 Assay for human Vitamin D Receptor (VDR) (AID 2283022)
Procedure, shortened: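 Multiplexed TRANS reporter in HepG2; 24 h treatment; reporter mRNA by RT-PCR plus capillary electrophoresis; upregulation scored relative to DMSO.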

[11] = TOX21_p53_BLA_p4_viability: Viability Assessment in the Tox21 HCT-116 p53 Agonism Beta-lactamase Assay, Phase 4 (AID 2283597);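 also: hits lower the luminescence signal meaning cytotoxicity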
Procedure, shortened: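 Luminescent ATP readout (CellTiter-Glo, 30 min, room temperature) in the same wells as the p53 bla ratio. HCT116 cells were treated for 16 h at 37C with DMSO-dissolved compounds.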

[12] = biological target: Bile acid receptor (Homo sapiens) (UniProt Q96RI1); assay: ATG_IR1_CIS: Attagene CIS-FACTORIAL HepG2 Assay for human Nuclear Receptor Subfamily 1 Group H Member 4 (NR1H4), IR1 submotif (AID 2282946; active = hit-call score of the fitted dose curve at least 0.9, where 1 is the maximum; inactive = score below 0.9); conditions: IR1 reporter transcription, actives raise or lower the signal
Procedure, shortened: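 Cells (human HepG2) carry transiently transfected cis-promoter reporter transcription units. Compounds are incubated 24 h, total RNA is reverse-transcribed and amplified, and labelled fragments are resolved by capillary electrophoresis. Curves use DMSO as baseline.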

[13] = biological target: Nuclear receptor subfamily 1 group I member 3 (Homo sapiens) (UniProt Q14994); assay: ATG_CAR_TRANS: Attagene TRANS-FACTORIAL HepG2 Assay for human Constitutive Androstane Receptor (CAR) (AID 2282969); conditions: HepG2 Attagene TRANS-FACTORIAL CAR reporter;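 also: activators raise reporter mRNA above DMSO so AC50 marks induction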
Procedure, shortened: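 Readout is reporter mRNA induction, quantified by fluorescent primer extension and capillary electrophoresis after RT-PCR. Cells were HepG2 transiently carrying chimeric NR-Gal4 constructs with GAL4-UAS reporters, treated for 24 h; activity scored upward from DMSO.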

[14] = biological target: human RAR-related Orphan Receptor gamma (RORg), RORC (gene 6097) (UniProt P51449); assay: ATG_RORg_TRANS: Attagene TRANS-FACTORIAL HepG2 Assay for human RAR-related Orphan Receptor gamma (RORg) (AID 2283011)
Procedure, shortened: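 Chimeric RORg-Gal4 transactivation in transfected HepG2; 24 h exposure; RT-PCR/capillary electrophoresis readout of reporter mRNA, DMSO baseline.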

[15] = ATG_XTT_Cytotoxicity: Cytotoxicity Assessment in the Attagene TRANS-FACTORIAL HepG2 Assay (AID 2283584)
Procedure, shortened: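 24 h chemical exposure of reporter-transfected HepG2; XTT signal loss vs DMSO indicates cytotoxicity.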

[16] = ACEA_ER_AUC_viability: ACEA Biosciences xCELLigence Real-Time Cell Analysis on Estrogen Receptor Agonism for Viability (AID 2283782);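 also: continuous compound exposure with impedance area under curve over 80 h; hit means loss of impedance signal meaning reduced cell growth or viability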
Procedure, shortened: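 T-47D; phenol red-free RPMI1640 + 10% CS-FBS; 8 conc., 1:4 serial, max 100 uM final, ≤0.5% DMSO; n = 2; continuous exposure; impedance monitored to 80 h post-dose; AUC vs DMSO.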

[17] = TOX21_p53_BLA_p3_viability: Viability Assessment in the Tox21 HCT-116 p53 Agonism Beta-lactamase Assay, Phase 3 (AID 2283593);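 also: cells exposed to compound for 16 h before reading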
Procedure, shortened: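 Cellular ATP was quantified by CellTiter-Glo luminescence, read after 30 min at room temperature. Beforehand, HCT116 cells (4000/well) received compound 5 h post-seeding, 217-fold diluted from DMSO, then incubated 16 h at 37C.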

[18] = biological target: human Peroxisome Proliferator-activated Receptor alpha (PPARa), PPARA (gene 5465) (UniProt Q07869); assay: ATG_PPARa_TRANS: Attagene TRANS-FACTORIAL HepG2 Assay for human Peroxisome Proliferator-activated Receptor alpha (PPARa) (AID 2283001)
Procedure, shortened: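 Reporter transcripts from GAL4-UAS units in transfected HepG2 were quantified 24 h after dosing. Detection used reverse transcription, PCR, fluorescent primer extension and capillary electrophoresis, with DMSO as baseline.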

[19] = CCTE_Harrill_HTTr_Viability_MCF7: CCTE's 6-hour Cell Viability Assessment for the High-Throughput Transcriptomics (HTTr) Platform, in MCF-7 cells cultured in DMEM + 10% fetal bovine serum, Harrill Lab (AID 2284010; active = hit-call score of the fitted dose curve at least 0.9, where 1 is the maximum; inactive = score below 0.9)
Procedure, shortened: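 Membrane integrity was scored by high-content imaging of propidium iodide dye exclusion after a 6 h exposure across an eight-point dilution series. Data were fitted bidirectionally relative to DMSO as negative control and baseline.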

[20] = CCTE_Harrill_HTTr_Apoptosis_MCF7: CCTE's 6-hour Apoptosis Assessment for the High-Throughput Transcriptomics (HTTr) Platform, in MCF-7 cells cultured in DMEM + 10% fetal bovine serum, Harrill Lab (AID 2284011; active = hit-call score of the fitted dose curve at least 0.9, where 1 is the maximum; inactive = score below 0.9)
Procedure, shortened: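 Apoptosis in MCF-7 cells grown in DMEM with 10% fetal bovine serum was scored after a six hour exposure by high content imaging of caspase-3/7 activation (CellEvent Caspase 3/7 Green), with DMSO serving as negative control and baseline.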

Measured: AC50

Chain of Glucocorticoid receptor (Homo sapiens) (P04150 whole entry, looked up, the tested form may be a part): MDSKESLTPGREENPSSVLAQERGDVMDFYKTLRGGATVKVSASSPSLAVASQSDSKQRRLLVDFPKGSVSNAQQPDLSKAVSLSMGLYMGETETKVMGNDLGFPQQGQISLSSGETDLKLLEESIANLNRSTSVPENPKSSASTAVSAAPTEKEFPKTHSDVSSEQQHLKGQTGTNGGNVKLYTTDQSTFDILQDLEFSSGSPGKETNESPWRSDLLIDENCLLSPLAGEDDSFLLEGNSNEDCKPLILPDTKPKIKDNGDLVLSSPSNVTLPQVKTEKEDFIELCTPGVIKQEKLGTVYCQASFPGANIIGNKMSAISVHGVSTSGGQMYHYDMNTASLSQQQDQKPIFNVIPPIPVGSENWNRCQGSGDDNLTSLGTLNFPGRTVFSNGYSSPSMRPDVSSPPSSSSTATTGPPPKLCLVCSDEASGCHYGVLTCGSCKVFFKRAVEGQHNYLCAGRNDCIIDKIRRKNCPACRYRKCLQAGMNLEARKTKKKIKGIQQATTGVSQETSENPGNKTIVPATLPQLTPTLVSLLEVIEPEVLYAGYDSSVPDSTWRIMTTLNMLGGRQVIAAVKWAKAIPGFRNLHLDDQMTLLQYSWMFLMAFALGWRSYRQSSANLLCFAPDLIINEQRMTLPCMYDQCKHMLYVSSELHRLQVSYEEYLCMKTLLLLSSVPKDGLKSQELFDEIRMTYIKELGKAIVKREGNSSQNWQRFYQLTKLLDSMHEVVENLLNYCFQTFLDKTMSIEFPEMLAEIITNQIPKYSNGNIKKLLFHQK
Chain of human Peroxisome Proliferator-activated Receptor alpha (PPARa), PPARA (gene 5465) (Q07869 whole entry, looked up, the tested form may be a part): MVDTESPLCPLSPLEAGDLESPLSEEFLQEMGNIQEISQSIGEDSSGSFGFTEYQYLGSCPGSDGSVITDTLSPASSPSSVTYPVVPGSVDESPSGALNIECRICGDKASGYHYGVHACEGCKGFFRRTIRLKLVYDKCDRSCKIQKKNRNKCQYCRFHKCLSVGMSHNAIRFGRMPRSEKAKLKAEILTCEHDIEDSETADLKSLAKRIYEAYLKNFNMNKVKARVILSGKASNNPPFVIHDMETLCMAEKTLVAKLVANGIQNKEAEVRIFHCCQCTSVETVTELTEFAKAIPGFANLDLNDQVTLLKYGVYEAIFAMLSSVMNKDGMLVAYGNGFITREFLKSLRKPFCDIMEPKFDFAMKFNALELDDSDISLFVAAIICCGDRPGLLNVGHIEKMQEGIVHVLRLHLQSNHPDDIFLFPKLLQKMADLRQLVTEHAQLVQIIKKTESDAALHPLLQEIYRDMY
Chain of Oxysterols receptor LXR-alpha (Homo sapiens) (Q13133 whole entry, looked up, the tested form may be a part): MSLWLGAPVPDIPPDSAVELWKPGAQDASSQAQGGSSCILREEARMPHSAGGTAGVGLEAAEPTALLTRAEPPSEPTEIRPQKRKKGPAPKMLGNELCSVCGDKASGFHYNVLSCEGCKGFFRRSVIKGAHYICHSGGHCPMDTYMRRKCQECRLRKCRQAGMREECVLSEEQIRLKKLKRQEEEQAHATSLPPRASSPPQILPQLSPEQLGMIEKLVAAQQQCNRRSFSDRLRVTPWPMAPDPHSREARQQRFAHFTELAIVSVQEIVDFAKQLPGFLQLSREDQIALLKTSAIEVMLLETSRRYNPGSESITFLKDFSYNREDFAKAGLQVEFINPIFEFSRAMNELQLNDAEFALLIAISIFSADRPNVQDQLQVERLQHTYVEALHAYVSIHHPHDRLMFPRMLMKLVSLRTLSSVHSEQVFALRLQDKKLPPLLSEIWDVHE
Chain of human RAR-related Orphan Receptor gamma (RORg), RORC (gene 6097) (P51449 whole entry, looked up, the tested form may be a part): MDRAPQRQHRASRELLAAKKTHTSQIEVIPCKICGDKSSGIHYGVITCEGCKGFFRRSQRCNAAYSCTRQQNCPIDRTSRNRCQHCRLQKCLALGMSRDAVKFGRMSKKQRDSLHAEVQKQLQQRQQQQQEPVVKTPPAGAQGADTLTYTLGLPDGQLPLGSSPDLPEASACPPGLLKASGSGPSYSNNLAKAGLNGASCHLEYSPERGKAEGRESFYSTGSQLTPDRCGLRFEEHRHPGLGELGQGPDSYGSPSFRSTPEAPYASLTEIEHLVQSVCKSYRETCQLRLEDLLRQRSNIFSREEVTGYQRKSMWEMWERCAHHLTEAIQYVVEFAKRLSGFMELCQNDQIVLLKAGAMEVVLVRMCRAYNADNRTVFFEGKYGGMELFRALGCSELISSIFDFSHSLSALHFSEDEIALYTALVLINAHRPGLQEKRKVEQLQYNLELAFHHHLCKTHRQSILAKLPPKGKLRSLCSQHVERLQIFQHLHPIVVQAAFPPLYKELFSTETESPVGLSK
Chain of Nuclear receptor subfamily 1 group I member 3 (Homo sapiens) (Q14994 whole entry, looked up, the tested form may be a part): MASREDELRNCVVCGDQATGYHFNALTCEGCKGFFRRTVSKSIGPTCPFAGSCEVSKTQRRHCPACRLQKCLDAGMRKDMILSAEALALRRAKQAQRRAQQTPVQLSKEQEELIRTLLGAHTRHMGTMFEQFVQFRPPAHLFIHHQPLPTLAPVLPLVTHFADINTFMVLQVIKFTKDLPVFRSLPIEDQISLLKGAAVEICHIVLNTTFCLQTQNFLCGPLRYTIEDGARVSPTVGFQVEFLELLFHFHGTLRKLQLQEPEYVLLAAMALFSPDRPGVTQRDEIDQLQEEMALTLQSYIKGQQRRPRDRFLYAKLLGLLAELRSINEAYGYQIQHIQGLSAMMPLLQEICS
Chain of Retinoic acid receptor RXR-alpha (Homo sapiens) (P19793 whole entry, looked up, the tested form may be a part): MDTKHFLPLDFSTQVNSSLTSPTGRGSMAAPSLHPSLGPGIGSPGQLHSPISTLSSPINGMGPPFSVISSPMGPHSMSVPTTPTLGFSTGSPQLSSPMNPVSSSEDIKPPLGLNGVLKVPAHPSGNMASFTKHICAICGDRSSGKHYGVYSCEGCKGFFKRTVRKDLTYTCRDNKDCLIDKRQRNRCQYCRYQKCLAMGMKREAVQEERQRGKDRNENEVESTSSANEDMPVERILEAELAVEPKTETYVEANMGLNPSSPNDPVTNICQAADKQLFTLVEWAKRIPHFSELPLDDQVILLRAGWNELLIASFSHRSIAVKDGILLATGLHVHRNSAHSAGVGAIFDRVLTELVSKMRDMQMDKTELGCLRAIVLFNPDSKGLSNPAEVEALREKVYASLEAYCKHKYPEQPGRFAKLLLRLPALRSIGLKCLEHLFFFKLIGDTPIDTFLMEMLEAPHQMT
Chain of Bile acid receptor (Homo sapiens) (Q96RI1 whole entry, looked up, the tested form may be a part): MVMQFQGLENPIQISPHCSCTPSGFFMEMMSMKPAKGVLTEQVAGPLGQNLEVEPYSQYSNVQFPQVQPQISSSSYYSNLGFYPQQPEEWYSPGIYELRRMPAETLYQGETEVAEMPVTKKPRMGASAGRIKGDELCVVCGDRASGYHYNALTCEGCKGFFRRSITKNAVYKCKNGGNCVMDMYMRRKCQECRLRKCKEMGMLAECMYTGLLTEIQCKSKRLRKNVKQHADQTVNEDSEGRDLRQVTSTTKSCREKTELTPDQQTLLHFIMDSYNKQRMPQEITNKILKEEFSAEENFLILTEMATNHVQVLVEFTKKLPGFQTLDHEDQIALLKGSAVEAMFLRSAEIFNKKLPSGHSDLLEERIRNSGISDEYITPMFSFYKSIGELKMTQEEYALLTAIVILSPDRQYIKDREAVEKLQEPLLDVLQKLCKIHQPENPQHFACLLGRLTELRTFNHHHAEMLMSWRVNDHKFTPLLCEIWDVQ
Chain of human Thyroid Receptor alpha (THRa1), THRA (gene 7067) (P10827 whole entry, looked up, the tested form may be a part): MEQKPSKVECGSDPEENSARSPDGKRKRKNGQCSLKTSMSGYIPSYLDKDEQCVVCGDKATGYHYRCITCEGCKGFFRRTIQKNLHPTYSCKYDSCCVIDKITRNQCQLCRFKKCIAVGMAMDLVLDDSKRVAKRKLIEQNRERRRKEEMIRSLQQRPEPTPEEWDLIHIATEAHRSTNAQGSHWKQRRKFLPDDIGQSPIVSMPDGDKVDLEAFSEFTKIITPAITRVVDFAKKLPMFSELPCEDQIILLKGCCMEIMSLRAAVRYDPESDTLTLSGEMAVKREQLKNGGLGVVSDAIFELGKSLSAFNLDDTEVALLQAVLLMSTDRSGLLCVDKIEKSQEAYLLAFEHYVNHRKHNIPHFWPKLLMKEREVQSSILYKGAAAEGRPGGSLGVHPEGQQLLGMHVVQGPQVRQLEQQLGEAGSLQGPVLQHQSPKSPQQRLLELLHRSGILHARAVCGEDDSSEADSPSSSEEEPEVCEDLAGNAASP
Chain of Nuclear receptor subfamily 4 group A member 2 (Homo sapiens) (P43354 whole entry, looked up): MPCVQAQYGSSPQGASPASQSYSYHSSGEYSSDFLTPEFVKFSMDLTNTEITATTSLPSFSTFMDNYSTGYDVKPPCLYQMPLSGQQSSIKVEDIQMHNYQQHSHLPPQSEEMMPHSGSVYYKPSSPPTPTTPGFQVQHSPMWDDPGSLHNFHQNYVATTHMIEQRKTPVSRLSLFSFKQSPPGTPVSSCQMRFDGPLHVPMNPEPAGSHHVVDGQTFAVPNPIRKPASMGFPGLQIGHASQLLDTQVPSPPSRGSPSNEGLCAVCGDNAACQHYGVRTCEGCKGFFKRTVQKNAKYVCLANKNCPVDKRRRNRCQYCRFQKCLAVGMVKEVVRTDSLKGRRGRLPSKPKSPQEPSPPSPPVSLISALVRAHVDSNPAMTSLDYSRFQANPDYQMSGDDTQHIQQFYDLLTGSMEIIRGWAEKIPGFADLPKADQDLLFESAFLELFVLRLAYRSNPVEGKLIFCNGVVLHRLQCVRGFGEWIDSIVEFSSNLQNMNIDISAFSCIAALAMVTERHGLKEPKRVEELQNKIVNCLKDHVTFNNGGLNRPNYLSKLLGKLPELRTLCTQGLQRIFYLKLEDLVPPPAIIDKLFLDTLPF

C=C(C)C(=O)OCCCCCC
inactive: [1] | [2] | [3] | [4] | [5] | [6] | [7] | [8] | [9] | [10] | [11]

CCCC(=O)OC/C=C(\C)CCC=C(C)C
active: [16] 68.8 µM
not listed: [3] | [4] | [7] | [11] | [17] | [18] | [19] | [20]
inactive: all other assays above

CO[Si](CCCNCCN)(OC)OC
inactive: [1] | [4] | [5] | [7] | [14] | [9] | [10] | [15] | [16]

CC(C)CC(=O)CC(C)CC(C)C (stereo not given)
not listed: [2] | [3] | [9] | [10] | [15] | [18] | [19] | [20]
inactive: all other assays above

COC(=O)[C@]1(C)CCC[C@@]2(C)[C@H]1CC=C1C=C(C(C)C)CC[C@@H]12
active: [12] 6.77 µM | [16] 73.3 µM
inactive: [13] | [3] | [4] | [10] | [15] | [17] | [11]

COC(=O)/C=C\C(=O)OC
inactive: [2] | [3] | [5] | [18] | [9] | [10] | [17]
active: [16] 76.9 µM

O=C(Oc1ccccc1)c1ccccc1
inactive: [12] | [1] | [4] | [6] | [7] | [14] | [9] | [15] | [16] | [19] | [20]

Cc1ccnc(N)c1
inactive: [12] | [1] | [4] | [6] | [8] | [9] | [15] | [11] | [19] | [20]

CC(=O)CCc1ccccc1
inactive: [4] | [7] | [14] | [10] | [17] | [11]

CCCOCCC
not listed: [7] | [8] | [9] | [10] | [12] | [14] | [19] | [20]
inactive: all other assays above

CCc1cc(C(N)=S)ccn1
inactive: [3] | [18] | [7] | [10] | [17] | [11] | [19] | [20]

CN(C)c1ccc(C(c2ccccc2)c2ccc(N(C)C)cc2)cc1
inactive: [13] | [4] | [5] | [8] | [9] | [15] | [17] | [11]
active: [16] 75.8 µM

[O-][n+]1ccc(Cl)cc1
inactive: [12] | [2] | [4] | [18] | [7] | [14] | [10] | [15]
